In the library only some 2.1% were active in any assay of this set; here they are far more common.
aSyn yeast inh: alpha-synuclein toxicity inhibition in yeast; Potency, µM (titrated, usually from 46.1 µM), without a hit: top-dose growth rescue (activation), most hits filed as activators; 370,000 tested, 0.14% active; AID 652106; Yeast expressing alpha-synuclein, growth rescue, BacTiter-Glo, 24 h; note: % of control where 0% means no effect; nearly all actives have a fitted effect of over 65% in size
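Rescue of yeast growth: cells expressing toxic alpha-synuclein, induced in galactose at OD600 0.02, incubated with compound 24 h at 30 C. ATP luminescence quantified growth; inhibitors of toxicity appear as activators.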
FUS yeast rescue: FUS proteinopathy suppression in yeast; S. cerevisiae FUS-expressing, growth rescue, OD600, 24 h; 390,000 tested, 0.24% active; AID 1347120; Potency, µM (doses to about 76.6 µM), most hits filed as activators;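 note: plate controls were DMSO vehicle for no effect and reference control for full effect; nearly all actives have a fitted effect of over 55% in size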
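Yeast FUS proteinopathy model; galactose-induced FUS (2%), starting OD 0.005. Cpds in dilution series, 24hr, 30C, 99% humidity. Abs 600 nm growth. Pos ctrl CP55940 (top 92uM final); neg ctrl DMSO.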
Abeta yeast res: restores growth of yeast expressing A-beta42 peptide. yeast expressing A-beta42, growth rescue, OD600, 48 h; response scale: 0% DMSO, 100% iron-clioquinol control. Potency, µM (titrated, usually from 46.1 µM), actives largely listed as activators. 410,000 tested, 0.063% active; note: nearly all actives have a fitted effect of over 55% in size
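Growth rescue measured by 600 nm absorbance after 48 h yeast culture at 30 C with compound. Values normalized between DMSO and an equimolar ferric chloride plus clioquinol control.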
TDP-43 yeast inh: inhibitors of TDP-43 toxicity in yeast; 410,000 tested, 1.8% active; AID 652104; Potency, µM (highest dose often 46.1 µM), inactives show at the top dose growth rescue (activation), hits mostly activators; TDP-43 expressing yeast growth rescue, BacTiter-Glo, 24 h; note: % of control where 0% means no effect; nearly all actives have a fitted effect of over 50% in size
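Luminescence from BacTiter-Glo reports growth of TDP-43-expressing yeast after 24 hr at 30 deg C with compound. Cells were raffinose-pregrown to mid-log, then seeded in galactose medium at OD600=0.02.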
Active calls of the source: *; i = inactive; ? = inconclusive; . = no result given. Calls come from the whole dose curve; as a rule, active = well fitted curve in the direction sought with a large enough effect; inconclusive = small, poorly fitted or top-dose-only effect, or another doubt; inactive = no such curve, though single readings can be large; an effect the other way counts as inactive or inconclusive. Potency is the fitted concentration of half-maximal effect.

SMILES	aSyn yeast inh	FUS yeast rescue	Abeta yeast res	TDP-43 yeast inh
COc1ccc(CN(CCN2CCOCC2)C(=O)c2cccc(F)c2F)cc1OC	.	i	.	.
Cc1cc(C)c2nc(NC(=O)c3ccc(S(=O)(=O)N4CCCC4)cc3)sc2c1	1.0%	i	i	2.4%
CCOc1ccc(CN2C(=O)c3ccccc3Sc3ccc(C(=O)NC4CCC(C)CC4)cc32)cc1 (stereo not drawn)	.	?	i	-16.4%
Cc1cccc(-n2c3nc(=O)n(C)c(=O)c-3cc3c(Cl)cccc32)c1C	.	i	i	6.6%
O=C(NCCNc1ccc([N+](=O)[O-])cc1C(F)(F)F)c1ccccc1	11.6%	.	i	22.4µM*
CCN(C(=O)CCS(=O)(=O)c1cc2c(cc1C)NC(=O)CO2)c1cccc(C)c1	?	i	i	16.8%
c1ccc2c(c1)OCC(c1nn3c(Cn4nnc5ccccc54)nnc3s1)O2 (stereo not drawn)	-2.8%	31.6µM*	i	-3.3%
Cc1ccc(C(=O)O/N=C(\N)c2ccc(Br)cc2)cc1	-23.9%	.	i	3.98µM*
CC(=O)c1cccc(-c2ccnc3c2CC(C(=O)Nc2ccc(Cl)cc2)O3)c1 (stereo not drawn)	16.1%	?	i	16.6%
CN(CC(=O)Nc1ccc(Br)cc1)S(=O)(=O)c1cccc2nsnc12	.	i	i	22.4µM*
COc1ccc(-c2nc(-c3ccc(O)cc3O)cs2)cc1OC	0.8%	i	i	17.8µM*
C=CCn1c(C)cc(C(=O)CSc2nc3ccccc3c(=O)[nH]2)c1C	2.0%	i	i	10µM*
O=C(Nc1ccccc1)C1=C[C@H](c2csc3ccccc23)C[C@H](OCc2ccc(CO)cc2)O1	14.3%	11.2µM*	i	15.6%
CCOC(=O)c1ccccc1NC(=O)NC(C)c1c(-n2cccc2)sc(C)c1C (stereo not drawn)	.	i	i	15.1%
CC12CN3CC(C)(CN(C1)C3c1ccc(OCc3ccccc3)cc1)C2=O (stereo not drawn)	.	i	i	20µM*
COc1ccccc1-c1cc(NC=O)c2ncc(-c3cccc(C(F)(F)F)c3)n2c1	13.8%	i	i	22.4µM*
O=C1ON=C(c2ccccc2)/C1=C/c1ccc(OS(=O)(=O)c2ccccc2)cc1	6.1%	.	i	12.6µM*
Nc1nc(-c2ccc(Br)s2)c(Br)s1	4.2%	i	i	11.2µM*
O=C(c1cccs1)N1CCN(c2cc(Cl)ccc2Cl)CC1	-11.8%	i	i	22.4µM*
CN(C)c1ccc(/C=N\Nc2ccc([N+](=O)[O-])cc2[N+](=O)[O-])cc1Br	-2.8%	.	.	.
COc1ccc2c(c1)-c1c(ssc1=S)C(C)(C)N2	2.3%	i	i	17.8µM*
Cc1ccc(Cl)cc1N1CCN(c2ncnc3c2nc2n3CCCCC2)CC1	.	i	i	25.1µM*
OC(c1ccccc1)c1nc(/C=C/c2ccccc2)cs1 (stereo not drawn)	25.5%	i	i	14.1µM*
CCOc1ccccc1NC(=O)CSc1nnc(-c2ccco2)o1	0.3%	i	i	12.6µM*
CC(C)(C)Cc1c(-c2cccc(Cl)c2)nc2ccc(Cl)cn12	-14.1%	i	i	0.0%
SMILES	aSyn yeast inh	FUS yeast rescue	Abeta yeast res	TDP-43 yeast inh
O=C(OCCn1c(=S)sc2ccccc21)c1ccccc1	0.8%	.	i	11.2µM*
COc1ccc(NC(=O)Cn2c(=O)n(Cc3ccco3)c(=O)c3cc(OC)c(OC)cc32)cc1	.	i	i	19.7%
Cc1cccc(-c2nc(C)c(CCNC(=O)c3cccs3)s2)c1	-21.5%	i	i	15.8µM*
C=CCn1c(C)cc(C(=O)CSc2nc3ccccc3[nH]2)c1C	18.9%	i	i	15.6%
CC1=Nc2cc(C(=O)N3CCCC3)ccc2Sc2c(C)ccc(C)c21	?	?	.	13.1%
CN(C(=O)c1cnc(N2CCN(c3ncccn3)CC2)c2ccccc12)c1ccc(Cl)cc1	11.0%	i	?	10µM*
CCOc1ccccc1NC(=O)c1ccc2ccccc2c1	-3.0%	i	i	6.31µM*
CCCCNc1c(-c2cccc(-c3cc(C(C)=O)cs3)c2)nc2ccc(C)cn12	-7.2%	i	i	11.2µM*
CN(C)c1ccc(C(=O)Nc2sc(Nc3ccccc3)nc2C(N)=O)cc1	.	i	i	?
Cc1ccc2cc3cc(C(=O)N4CCN(Cc5ccccc5)CC4)sc3nc2c1	0.5%	i	i	15.9%
Cc1cc(C(=O)CSc2ncnc3ccccc23)c(C)n1C1CC1	6.5%	.	i	15.3%
O=S(=O)(N[C@H]1CCCC[C@@H]1N1CCOCC1)c1ccc(Cl)cc1	.	i	.	.
COc1cc(NC(=O)c2ccccc2Cl)c2ncccc2c1	2.6%	i	i	20µM*
COc1ccc(-c2oc3cc(O)c(OC)c(O)c3c(=O)c2OC)cc1	3.5%	i	i	0.0%
CC1(C(=O)NCc2ccccc2)Cc2c(-c3ccc4c(c3)OCO4)ccnc2O1 (stereo not drawn)	23.1%	i	i	17.8µM*
CCOc1ccccc1NC(=O)NNC(=O)c1ccc2ccccc2c1	1.6%	i	i	16.9%
COc1ccc(C)c2sc(N3CCN(C(=O)c4ccco4)CC3)nc12	.	i	i	22.4µM*
CC(=O)c1ccc(N2CCN(C(=O)C3CCN(S(=O)(=O)c4ccc(Br)s4)CC3)CC2)cc1	.	i	i	24.9%
C=CCn1c(C)cc(C(=O)CSc2nnc(NC(C)C)s2)c1C	-10.0%	i	i	22.4%
COc1ccc(NC(=O)CSc2oc(-c3ccco3)nc2S(=O)(=O)c2ccc(Br)cc2)c(OC)c1	.	?	i	-2.5%
CCCCCc1ccc(NC(=O)O[C@@H]2CC[C@@]34CCCN3C(=O)CCC[C@H]4C2)cc1	.	22.4µM*	.	.
COc1ccc(F)cc1-c1cc(C(=O)NCc2cccc(Cl)c2)[nH]n1	24.2%	i	i	14.1µM*
O=C(Nc1ccc(F)cc1)OCc1cn(Cc2cccc(C(F)(F)F)c2)nn1	.	i	.	.
Cc1[nH]c2ccc(C(=O)N3CCN(c4ccccc4F)CC3)cc2c1C	.	?	i	22.4µM*
CCN(CC)/[N+]([O-])=N/Oc1ccc([N+](=O)[O-])cc1[N+](=O)[O-]	-73.0%	.	.	.

Screens (PubChem BioAssay)
